PubChem BioAssay (NCATS)
Records with an inconclusive call do not appear. Calls of active or inactive are those of the source. Calls follow the shape of the dose curve; as a rule, active = well fitted curve in the direction sought with a large enough effect; inconclusive = small, poorly fitted or top-dose-only effect, or another doubt; inactive = no such curve, though single readings can be large; an effect the other way counts as inactive or inconclusive.

What was measured:
[1] = qHTS of pediatric cancer cell lines to identify multiple opportunities for drug repurposing: Primary screen for SJ-GBM2 cells (AID 1347091)
Method in brief: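 Viability measured as metabolically active cells via CellTiter-Glo luminescence following 48 hours of compound exposure, 11-point dilutions in confirmatory testing. 500-1,000 cells/well plated 5 hours before dosing; controls were DMSO and 2.3 µM bortezomib.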

[2] = qHTS of pediatric cancer cell lines to identify multiple opportunities for drug repurposing: Primary screen for A673 cells (AID 1347092); also: nearly all actives have a fitted effect of over 45% in size
Method in brief: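 Titration-based qHTS on A673 cells: MIPE compounds spanned 11 points (0.78 nM to 46 µM final), NPC compounds 8 points (0.59 nM to 46 µM final). Viability after 48 h was measured by ATP luminescence.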

[3] = qHTS of pediatric cancer cell lines to identify multiple opportunities for drug repurposing: Primary screen for SK-N-MC cells (AID 1347093); also: series mostly up to about 46 µM
Method in brief: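 Metabolically active cells were quantified by ATP-dependent luminescence (CellTiter-Glo, 15 min at room temperature) following 48 h treatment. Cells had been plated at 500-1,000 per well and settled for 5 h beforehand.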

[4] = qHTS of pediatric cancer cell lines to identify multiple opportunities for drug repurposing: Primary screen for BT-37 cells (AID 1347094); also: series mostly up to about 57 µM
Method in brief: (§1)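 Phenotypic viability qHTS, 48 h compound exposure, CellTiter-Glo luminescence read-out; multi-concentration dosing so that potency and efficacy derive directly from the primary screen's curves.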

[5] = qHTS of pediatric cancer cell lines to identify multiple opportunities for drug repurposing: Primary screen for NB-EBc1 cells (AID 1347095)
Method in brief: as §1

[6] = qHTS of pediatric cancer cell lines to identify multiple opportunities for drug repurposing: Primary screen for U-2 OS cells (AID 1347096); also: nearly all actives have a fitted effect of over 50% in size
Method in brief: (§2)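 Viability after 48 h compound treatment at 37C, 500-1,000 cells/well, read as ATP luminescence with CellTiter-Glo. Primary screens used 11-point (MIPE, 0.78 nM-46 µM) or 8-point (NPC, 0.59 nM-46 µM) final concentrations; follow-up screens used 11-point dilutions.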

[7] = qHTS of pediatric cancer cell lines to identify multiple opportunities for drug repurposing: Primary screen for SK-N-SH cells (AID 1347098);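 also: DMSO served as neutral control and bortezomib at 2.3 µM as positive control; nearly all actives have a fitted effect of over 65% in size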
Method in brief: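 Cells (500-1,000/well) rested 5 h, then received compounds for 48 h; metabolically active cells were measured by CellTiter-Glo luminescence. Final concentrations spanned up to 46 µM (MIPE, 11-point) or 0.59 nM-46 µM (NPC, 8-point) in primary screens, 11-point in follow-ups.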

[8] = qHTS of pediatric cancer cell lines to identify multiple opportunities for drug repurposing: Primary screen for NB1643 cells (AID 1347099); also: nearly all actives have a fitted effect of over 50% in size
Method in brief: as §1

[9] = qHTS of pediatric cancer cell lines to identify multiple opportunities for drug repurposing: Primary screen for LAN-5 cells (AID 1347100)
Method in brief: as §2

[10] = qHTS of pediatric cancer cell lines to identify multiple opportunities for drug repurposing: Primary screen for Saos-2 cells (AID 1347097); also: nearly all actives have a fitted effect of over 40% in size
Method in brief: as §1

Measured: Potency

CCCCOCCOCCOCc1cc2c(cc1CCC)OCO2
not listed: [10]
inactive: all other assays above

c1cnc(N2CCN(Cc3ccc4c(c3)OCO4)CC2)nc1
not listed: [7] | [8]
inactive: all other assays above

Brc1c(NC2=NCCN2)ccc2nccnc12
not listed: [7]
inactive: all other assays above

OCCN1CCN(CCCN2c3ccccc3C=Cc3ccccc32)CC1
not listed: [7] | [8]
inactive: all other assays above

C[N+](C)(C)CCOC(N)=O
not listed: [8] | [10]
inactive: all other assays above

C[N+](C)(C)CCCCCCCCCC[N+](C)(C)C
not listed: [10]
inactive: all other assays above

CCCCNc1ccc(C(=O)OCCN(C)C)cc1
not listed: [10]
inactive: all other assays above

CC(=O)Nc1nnc(S(N)(=O)=O)s1
not listed: [8] | [10]
inactive: all other assays above

CN1C(=O)CC[C@H]1c1cccnc1
not listed: [10]
inactive: all other assays above

c1ccc2c(c1)CCCC2C1=NCCN1 (configuration not stated)
not listed: [10]
inactive: all other assays above

COCCc1ccc(OCC(O)CNC(C)C)cc1 (configuration not stated)
not listed: [8] | [10]
inactive: all other assays above

NC(=O)c1ncn([C@@H]2O[C@H](CO)[C@@H](O)[C@H]2O)c1O
not listed: [10]
inactive: all other assays above

Nc1c2c(nc3ccccc13)CCCC2O (configuration not stated)
not listed: [7] | [8]
inactive: all other assays above

O=C(O)CP(=O)(O)O
not listed: [7] | [8]
inactive: all other assays above

CC(=O)Oc1cc(C(C)C)c(OCCN(C)C)cc1C
not listed: [10]
inactive: all other assays above

CCOC(=O)C1=C(C)NC(C)=C(C(=O)OC)C1c1cccc([N+](=O)[O-])c1 (configuration not stated)
not listed: [3] | [7] | [10]
inactive: all other assays above

CN(C)CC/C=C1\c2ccccc2COc2ccccc21
inactive: [1] | [3] | [4] | [5] | [6] | [9]

NC(N)=NC(=O)Cc1c(Cl)cccc1Cl
not listed: [5] | [7]
inactive: all other assays above

NC(N)=N/N=C/c1c(Cl)cccc1Cl
not listed: [2] | [7]
inactive: all other assays above
